Experimental data as given in ChEMBL document CHEMBL3988442, “University of Dundee, Small-Polar-MMV Screening Library” (2021).
The whole screen tested about 48,000 compounds, of which about 13,000 (27%) showed an effect of 50% or more. The list shows a part of the results.

The compounds below were run on Wolbachia pipientis (assay: Anti-Wolbachia Cell-Based Screen). Settings: 5 µM.
Type: functional
Parameters: scale not given: in the data most compounds retested in dose-response had high values

| Structure (SMILES) | Percent Effect [%] |
| --- | --- |
| c1ccc(Cc2noc(CN3CCCC3Cn3cccn3)n2)cc1 (stereo unspecified) | 101.6 |
| O=C(O)C(F)(F)F.c1c2c(nn1CC1CC1)C(CNC1CCOCC1)OCC2 (stereo unspecified) | 5.412 |
| CS(=O)(=O)CCNCc1ccc(OCc2ccncc2)cc1 | 4.954 |
| Cc1ccc(C(=O)N(Cc2ccc(F)cc2F)C2CC2)c(=O)[nH]1 | -11.26 |
| Cc1nc2ccccn2c1CN1C[C@@H](CN(C)CCO)[C@@H](CO)C1 | -4.106 |
| CC(C)c1nnc(NC(=O)c2cccc(OCC(F)(F)F)n2)[nH]1 | -13.63 |
| Nc1cc(-c2c[nH]nc2C2CCCCN2C(=O)C2CCCC2)ccn1 (stereo unspecified) | 118.9 |
| CC(C)COC(=O)N1CC(=O)N(CCCc2ccccc2)CC(O)C1 (stereo unspecified) | 111 |
| N#Cc1cn(C2CC2)c(=O)n(CC(O)c2ccccc2F)c1=O (stereo unspecified) | -13.9 |
| OCC(CO)N1CCC(c2nnc(Cn3ccnc3)n2C2CC2)CC1 | 11.43 |
| Cc1ccc(C(=O)N2CC3(CCNCC3)c3cc(Cl)ccc32)cn1.O=C(O)C(F)(F)F.O=C(O)C(F)(F)F | 107.7 |
| COCCC1(C(=O)O)CCN(c2cc(C)c3ccccc3n2)CC1 | -3.456 |
| CCNC(=O)[C@@H]1C[C@@H](NC(=O)c2ccc(C#N)cc2)CN1CCCSC | 95.48 |
| Cc1cc(CS(=O)(=O)C(C)c2ccc(F)cc2)on1 (stereo unspecified) | -4.028 |
| O=C(CSCC1CC1)N1CCCC(c2nccn2Cc2cccnc2)C1 (stereo unspecified) | -14.92 |
| COC(=O)CNC(=O)N1CCC2(CC1)CC(c1ccccc1)CN(C)C2 (stereo unspecified) | -8.809 |
| CC(c1ncc(C(C)(C)C)o1)N1CCN(Cc2ccc(Cl)s2)CC1 (stereo unspecified) | -10.01 |
| O=C(Cc1cccnc1)N1CCC2(CCN(C3CCOC3)CC2)C1 (stereo unspecified) | 6.84 |
| Cc1c(CN2CCCCC2)c(O)n(CCCO)c(=O)c1C#N | 106.4 |
| CCc1noc(C)c1C(=O)NCc1ccccn1 | -15.45 |
| CN(C)c1cccc(C(=O)Nc2cn(C)c(=O)n(C)c2=O)c1 | -7.07 |
| O=C(C1CCCC1)N1C[C@@H]2CCN(c3cnccn3)C[C@@H]2C1.O=C(O)C(F)(F)F | 80.73 |
| c1cc(-c2cncc(C3CCNCC3)n2)n[nH]1 | 120.5 |
| CCc1nc(C)sc1C(=O)N1CCN(c2ncccc2C)CC1 | 34.17 |

| Structure (SMILES) | Percent Effect [%] |
| --- | --- |
| N#Cc1c(F)cccc1NCCCOCC1CCOCC1 | -8.528 |
| CN(Cc1cnn(C)c1)C(=O)c1cc2ccccc2c(=O)[nH]1 | -10.85 |
| COc1cccc(CN(C)C(=O)CN2CCN(CCO)CC2)c1 | -4.711 |
| CC(=O)NCCOc1c(C)cccc1C | -5.514 |
| COc1ccc2[nH]cc(CCNC(=O)C3CCCN(C(C)=O)C3)c2c1 (stereo unspecified) | 94.67 |
| Nc1nc(N)c2c(n1)OC1(CCN(C(=O)CC3CCCCN3)CC1)C2 (stereo unspecified) | 102.3 |
| CCc1cc(N(C)Cc2c(C)nn(C)c2C)n2nccc2n1 | -6.903 |
| O=S(=O)(C1CC1)N1CCO[C@@H]2CN(Cc3ccco3)C[C@@H]2C1 | 3.474 |
| O=C(O)C(F)(F)F.O=C(c1ccco1)N1C[C@@H]2OCCN(c3ncccn3)[C@@H]2C1 | 113.8 |
| CN(CCO)C[C@@H]1CN(C(=O)Cc2ccc3ccccc3c2)C[C@@H]1CO | -10.71 |
| CNC(=O)c1ccc(C(=O)N2CCCC2c2cnn(C)c2)cn1 (stereo unspecified) | 5.729 |
| CC[C@@]1(O)CCN(C(=O)CCc2cnn(C)c2)C[C@H]1O | -7.505 |
| CC(C)c1cc(C(=O)N2CCOC3(CCNCC3)C2)no1.O=C(O)C(F)(F)F | -1.615 |
| COCC1CN(C(=O)c2cccc(C)n2)Cc2nccn2C1.O=C(O)C(F)(F)F (stereo unspecified) | -3.838 |
| CN(c1ncnc2ccccc12)C1CCCN(c2cccnn2)C1 (stereo unspecified) | 80.98 |
| O=C(NC1CCN(c2ccccc2OC(F)F)C1)c1c[nH]nn1 (stereo unspecified) | 107.7 |
| CN(C)CCOc1ccc(CNC(=O)c2cccc3[nH]ncc23)cc1 | -2.455 |
| CC(C)CC(=O)N1CCC2(CC1)NC(=O)[C@H]1CN(C(=O)N(C)C)C[C@H]12 | -16.51 |
| Cc1nccc(C2CN(Cc3cc[nH]n3)CCO2)n1 (stereo unspecified) | -9.06 |
| CCOc1ncccc1CNC(=O)N1CCCC1c1cccs1 (stereo unspecified) | -31.15 |
| Cc1cc(C2CCCN(C(=O)COc3ccc(F)cc3)C2)n[nH]1 (stereo unspecified) | -12.08 |
| CC(C)c1csc(C2CCCN(C(=O)c3ncccn3)C2)n1 (stereo unspecified) | 1.009 |
| Cc1nc2ccccc2nc1NCc1nnc2n1CCC2 | -17.33 |
| Cc1cc(C(=O)N(C)S(=O)(=O)C(C)C)ccc1F | -2.598 |

| Structure (SMILES) | Percent Effect [%] |
| --- | --- |
| CS(=O)(=O)NCC1CCCN(C(=O)COc2ccc(F)cc2)C1 (stereo unspecified) | -1.733 |
| Cc1ccccc1OC1CCN(S(=O)(=O)c2c(C)n[nH]c2C)CC1 | 120.4 |
| Cc1sc2nc(CCN)nc(N3CCN(S(C)(=O)=O)CC3)c2c1C | 5.151 |
| CC1CCN(CCCNC(=O)Nc2cc3c(cc2Br)OCCO3)CC1 | -0.7212 |
| O=C(NC1(c2nccs2)CCCC1)c1[nH]nc(C2CC2)c1Cl | -0.1495 |
| O=C(NC1CC1)[C@@H]1CCO[C@@H]2CCN(C3CCOCC3)C[C@H]21.O=C(O)C(F)(F)F | -6.605 |
| CSCCCN1C(=O)CC[C@H]2CN(Cc3ncc[nH]3)CC[C@H]21 | -3.327 |
| O=C([C@H]1CCCO1)N1CCC2(CC1)Cc1ccccc1CNC2=O | -31.67 |
| Cc1ccc(C2CN(C(=O)c3c(C)cc(C)[nH]c3=O)CCO2)c(C)c1 (stereo unspecified) | 7.803 |
| COCCNC(=O)[C@H]1C[C@@H]2CCN(c3ncccn3)C[C@H]2O1.O=C(O)C(F)(F)F | 108.2 |
| O=C(O)C(c1ccc2c(c1)OCO2)N1CCCC1 (stereo unspecified) | -31.26 |
| Cc1cc(-c2cnn(CCNC(=O)c3cc[nH]n3)c2C2CC2)on1 | 115.4 |
| Cc1nc(-n2cnnc2)ccc1-c1cccc2c1CCNC2 | -4.509 |
| Nc1nc(C2CCN(C(=O)c3cnccn3)CC2)cs1 | 113.4 |
| Cc1ccccc1C(C)NC(=O)CN1CCN(Cc2ccc(Br)s2)CC1 (stereo unspecified) | 1.299 |
| COCc1cc(CNc2cnn(CC(F)F)c2)ccc1OC | 109.5 |
| CCOC(=O)NC(CNC(=O)c1cn(C)cn1)CC(C)C (stereo unspecified) | -4.121 |
| CN(C)C(=O)C1CCN(C2CCN(CC3CC3)CC2)CC1.O=C(O)C(F)(F)F.O=C(O)C(F)(F)F | 109 |
| CN(C)Cc1cc(CC2(NCc3ccc(C#N)cc3)COC2)no1 | 1.695 |
| Cc1ccoc1C(=O)N1CCOC2(CCCC2)C1 | -7.54 |
| CSCCC(=O)NCc1cc2n(n1)CCN(C(=O)N(C)C)C2 | -0.4963 |
| COCCN1CCN(CC(C)(O)c2cccc(C(F)(F)F)c2)CC1 (stereo unspecified) | 78.04 |
| CNC(=O)[C@@]12CCC3(CCN(C(C)=O)CC3)[C@@H]1CN(S(C)(=O)=O)C2 | -0.1611 |
